Screening data as filed in PubChem.
USP17 block: inhibitors of human USP17 deubiquitinase | Ubiquitin carboxyl-terminal hydrolase 17-like protein 5 (Homo sapiens), A8MUK1 | purified USP17, Ub-rhodamine cleavage fluorescence, 3 h | inhibition, % at 50 µM | 47,000 compounds, 6.5% hits | AID 1645855, 2021
Target sequence (A8MUK1 whole entry, looked up): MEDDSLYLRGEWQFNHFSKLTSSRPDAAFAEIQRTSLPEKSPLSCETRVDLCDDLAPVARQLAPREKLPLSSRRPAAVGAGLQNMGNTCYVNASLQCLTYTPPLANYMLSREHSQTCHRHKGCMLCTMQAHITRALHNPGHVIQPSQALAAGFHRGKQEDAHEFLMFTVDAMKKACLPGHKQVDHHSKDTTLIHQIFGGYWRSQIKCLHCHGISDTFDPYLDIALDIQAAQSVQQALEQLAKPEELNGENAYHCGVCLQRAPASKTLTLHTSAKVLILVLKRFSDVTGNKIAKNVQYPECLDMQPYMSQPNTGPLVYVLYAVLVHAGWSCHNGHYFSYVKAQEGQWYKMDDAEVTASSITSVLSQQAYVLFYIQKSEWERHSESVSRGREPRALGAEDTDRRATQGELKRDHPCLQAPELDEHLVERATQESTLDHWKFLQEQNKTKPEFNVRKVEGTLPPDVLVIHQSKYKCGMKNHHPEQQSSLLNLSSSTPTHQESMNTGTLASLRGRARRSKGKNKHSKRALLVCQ
USP8 block: inhibitors of human USP8 deubiquitinase | Ubiquitin carboxyl-terminal hydrolase 8 (Homo sapiens), P40818 | purified USP8, Ub-rhodamine cleavage fluorescence, 30 min | inhibition, % at 20 µM | 47,000 compounds, 4.2% hits | AID 1645853, 2021
USP30 inh: inhibitors of human USP30 deubiquitinase; purified USP30, Ub-rhodamine cleavage fluorescence; Ubiquitin carboxyl-terminal hydrolase 30 (Homo sapiens), Q70CQ3; 47,000 compounds, 5.3% hits; inhibition, % at 25 µM
USP28 block: inhibitors of human USP28 deubiquitinase; purified USP28, Ub-rhodamine cleavage fluorescence, 30 min; 47,000 compounds, 3% hits; inhibition, % at 25 µM; AID 1645857, 2021; Ubiquitin carboxyl-terminal hydrolase 28 (Homo sapiens), Q96RU2
Active calls of the source: *; i = inactive; . = no result given. Shown are actives, neighbours in structure and some others; about 13% of the full set was active somewhere. No stated cut-off is given here; in the data, active means inhibition above about 30%; inactive means the rest.

SMILES | USP17 block | USP8 block | USP30 inh | USP28 block
Oc1ccc(Br)cc1CNc1ccc(F)cc1 | 53* | 85* | 19 | 60*
CCOc1cc2[nH]c(=O)n(Cc3ccc(C(=O)NCCCN4CCC(C)CC4)cc3)c(=O)c2cc1OCC | 27 | -1 | 35* | 22
O=C(c1ccn[nH]1)N1CCCC(c2cccc(Cc3ccccc3)n2)C1 (stereo unspecified) | 2 | 4 | 22 | 15
Clc1ccc2oc(-c3cccs3)nc2c1 | 5 | 2 | 10 | 4
CCc1ccc(NC(=O)C2CCCN(c3nnc4ccccn34)C2)cc1 (stereo unspecified) | 4 | 13 | 13 | 11
CC(=O)N1CCC2(CC1)N=C(c1ccccc1O)CC(c1ccc(C)cc1)N2 (stereo unspecified) | -6 | 12 | -48 | 2
CCOCCCn1c(SCC(=O)Nc2ccccc2C(F)(F)F)nc2ccccc2c1=O | 44* | 0 | 55* | 18
c1ccc(-c2nnc3ccc(SCc4ccccn4)nn23)cc1 | 0 | -133 | 24 | 31*
O=C(Nc1cc(F)ccc1F)c1cc(-c2cccnc2)n[nH]1 | 57* | 5 | . | .
C[C@@]12CCN(Cc3cnc(N4CCOCC4)nc3)[C@@H]1CCCCC(=O)N2Cc1ccccc1 | -39 | -1 | -131 | -35
O=C(Nc1nc2c(s1)CN(C(=O)c1cc(-c3ccco3)on1)CC2)C1CCCO1 (stereo unspecified) | 33* | 59* | -136 | 20
Clc1cccc(-n2cc(-c3noc(-c4ccncc4)n3)nn2)c1 | -32 | -4 | -9 | -7
Cc1ccc(NC(=O)CSc2nnc(-c3ccncc3)o2)cc1F | 46* | -3 | 6 | -5
O=C(NCc1ccncc1)C1CN(Cc2ccc(Br)cc2)CC12CCOCC2 (stereo unspecified) | 8 | 10 | 26 | 3
C[C@@H]1/C=C/CC/C=C/C(=O)[C@H](C)[C@@H]2CC[C@@H](C)[C@@](O)(O2)C(=O)C(=O)N2CCCC[C@H]2C(=O)O[C@H]([C@H](C)C[C@@H]2CC[C@@H](O)[C@H](O)C2)CC1 | 82* | 12 | 93* | 97*
Cn1c(=O)n(Cc2cccnc2)c(=O)c2cnc(-c3ccncc3)nc21 | -12 | -24 | -11 | -5
COc1ccc(-c2cc(C(=O)Nc3n[nH]c4nc(C)ccc34)[nH]n2)c(OC)c1 | 32* | 56* | 4 | 4
COc1ccc(C(=O)Nc2cc(-c3cccnc3)no2)cn1 | 0 | -2 | 15 | 0
Cc1ccc(NC(=O)CN2CCC(c3nc4ccccc4[nH]3)CC2)cc1 | -11 | 7 | 2 | -3
Cc1cc(OCC(=O)Nc2cccc(C#N)c2)nc(N2CCCCC2)n1 | -14 | -17 | -30 | -1
CNc1nc(C2CCN(C)CC2)nc2c1CN(C(=O)c1sc(C)nc1C)CC2 | 0 | 0 | -3 | -5
O=C(NCCCN1CCCC1=O)c1[nH]nc2c1COc1ccccc1-2 | 4 | 0 | 21 | 16
CC1(C(=O)NC2CCCCCC2)Cc2ccccc2C(=O)N1CCN1CCCCCC1 (stereo unspecified) | 0 | -5 | -137 | -24
NS(=O)(=O)c1ccc(CNS(=O)(=O)c2ccc(-c3ccccn3)s2)cc1 | . | 2 | 60* | 24
COc1cccc(NC(=O)Cn2c3ccccc3n3c(=O)cc(-c4ccccc4)nc23)c1 | . | 88* | 0 | 6
SMILES | USP17 block | USP8 block | USP30 inh | USP28 block
Cc1ccc(NC(=O)c2c(C)sc3c(=O)n(C(C)C)cnc23)c(C)c1 | -9 | 1 | -51 | 0
CC(C)CCC(=O)N1C[C@@H]2c3nc(Nc4ccccc4)ncc3CS(=O)(=O)[C@@H]2C1 | -3 | -4 | -7 | -3
COc1ccc2c(C)c(CC(=O)N[C@@H](Cc3c[nH]c4ccc(O)cc34)C(=O)O)c(=O)oc2c1C | 16 | 45* | -31 | 9
CNc1nc2c(c(=O)n1-c1ccccc1)CCN(C(=O)c1ccccc1OC)C2 | 18 | -8 | 22 | 2
Cc1ccc(C(=O)N2CCN(C(=O)c3cc4ccccc4[nH]3)CC2)cc1 | 37* | 15 | 26 | 15
O=C(c1cnn2cccnc12)N1CCC(c2ccn3nccc3n2)CC1 | 18 | 4 | 33* | 15
COCCn1c(C(=O)Nc2ccccc2Cl)cc2c(=O)n(C)c(=O)n(C)c21 | 36* | -10 | -3 | -10
O=C(NC1CCCC1)c1cccn1Cc1noc(-c2ccccc2)n1 | 16 | 32* | 25 | 11
Cc1cccc(CN2C(=O)c3ccccc3Sc3ccc(C(=O)NC4CCCC4)cc32)c1 | -6 | 0 | 0 | 2
O=C(Oc1coc(CSc2ncccn2)cc1=O)c1ccccc1Br | 15 | 36* | -11 | 27
Cc1ccccc1Nc1nc(NCC2CCCO2)nc2c1cnn2-c1ccccc1 (stereo unspecified) | 8 | 23 | 14 | 3
Cc1nc(C(=O)N2C[C@H]3CC(Oc4ccccc4)C[C@H]3C2)co1 (stereo partly specified) | 3 | 3 | 8 | -8
CCOc1ccc(C(=O)N2CCC(c3nc(C)ncc3-c3cc(C)no3)CC2)o1 | 11 | 7 | 36* | 15
CCOc1ccnc2c1c(=O)n(CC(=O)NCc1ccc3c(c1)OCO3)c(=O)n2C | -15 | 13 | -54 | -24
Cc1ccc(C)c(N2CCN(C(=O)c3noc4c3CCc3sccc3-4)CC2)c1 | 14 | 8 | 24 | 11
COc1ccc(NC(=O)Cn2c(=O)n(CC(=O)NCc3ccc(C)cc3)c(=O)c3sccc32)cc1OC | 71* | 1 | 75* | 70*
c1ccc(CC2CCN(Cc3cccc4ccccc34)CC2)cc1 | 6 | 11 | 7 | 7
O=C(O)CCC(=O)Nc1cccc(-c2nnc(-c3ccccc3)o2)c1 | 19 | 15 | 33* | 8
CC1(c2ccc3c(c2)CCC3)NC(=O)N(Cc2cc(=O)n3ccsc3n2)C1=O (stereo unspecified) | 33* | 16 | -31 | 7
Cc1ccc2c(Nc3ccc(F)c(C#N)c3)c(C(=O)N3CCCC3)cnc2n1 | 16 | -161 | 2 | 6
O=C(NC1CCCC1)N(Cc1ccccc1)[C@@H]1CC[C@@H]2C[C@@H]1[C@@H](O)CO2 | -9 | 10 | 1 | -8
N#Cc1cccc(NC(=O)COC(=O)c2ccccc2OCc2ccc(Cl)cc2)c1 | -4 | 0 | 6 | 8
O=C(O)c1cnn2c3c(cnc12)CCCCCC3 | -5 | -1 | 2 | 7
COc1cccc(C(=O)Nc2ccc3nc(N4CCN(c5ncccn5)CC4)cc(C)c3c2)c1OC | 59* | 59* | 85* | 24
CN1CCC(C(=O)N2CCC[C@@H]3[C@H]2C/C=C/Cc2ccccc2OCC(=O)N3C)CC1 | 0 | 4 | 2 | 5
SMILES | USP17 block | USP8 block | USP30 inh | USP28 block
O=C(NC1CC1)c1cn(-c2ccc(Cl)cc2)nn1 | . | 7 | -14 | -16
Cc1cc(C)nc(SCc2cc(=O)n3[nH]c(C)c(-c4ccccc4)c3n2)n1 | -5 | -108 | 46* | 23
COc1cccc(OC)c1C(=O)Nc1cccc(N2CCCCC2=O)c1 | -1 | 0 | -6 | -2
CC(=O)c1ccc(NC(=O)c2ccc(N3CCCCS3(=O)=O)cc2Cl)cc1 | 52* | 31* | 4 | 25
COc1cccc(-n2cnc3cc(C(=O)NC4CC4)ccc3c2=O)c1 | 73* | 92* | -14 | -4
Cc1cc(/C=C2\C(=N)N3N=CSC3=NC2=O)c(C)n1-c1ccc2ccccc2c1 | -14 | -13 | -283 | -85
